Measured values from the supplement of paper PMC12645437, “Orthogonal IMiD-Degron Pairs Induce Selective Protein Degradation in Cells” (ACS Chemical Biology, 2025).
Whole data set: some 8,300 sequences, median “log2 fold change of degron read counts, EGFP-low vs EGFP+ sorted cells (limma voom), compound-induced degradation” near -1.1, cut for the highest 2% near 3.2. This is one part of a sample in which the highest values are shown more often than they occur.

B1: 46F_47V_49E_50I_52G_53H_54L_55F_67L_, Q9UKT9 (peptide)
chain: FVCEICGHLFTQKGNLLRHIKL
B2: 46F_47E_49N_50I_52G_53A_54L_55F_67L_, Q9UKT9 (peptide)
chain: FECNICGALFTQKGNLLRHIKL
B3: 46F_47Q_49D_50V_52G_53A_54F_55F_67L_, Q9UKT9 (peptide)
chain: FQCDVCGAFFTQKGNLLRHIKL
B4: 46F_47Y_49D_50Q_52G_53A_54Q_55F_67L_, Q9UKT9 (peptide)
chain: FYCDQCGAQFTQKGNLLRHIKL
B5: 46L_47W_49P_50I_52G_53F_54Y_55C_67L_, Q9UKT9 (peptide)
chain: LWCPICGFYCTQKGNLLRHIKL
B6: 46L_47I_49P_50I_52G_53F_54Y_55C_67L_, Q9UKT9 (peptide)
chain: LICPICGFYCTQKGNLLRHIKL
B7: 46L_47F_49P_50I_52G_53F_54Y_55C_67L_, Q9UKT9 (peptide)
chain: LFCPICGFYCTQKGNLLRHIKL
B8: 46L_47V_49P_50I_52G_53F_54Y_55C_67L_, Q9UKT9 (peptide)
chain: LVCPICGFYCTQKGNLLRHIKL
B9: 46L_47M_49P_50I_52G_53F_54Y_55C_67L_, Q9UKT9 (peptide)
chain: LMCPICGFYCTQKGNLLRHIKL
B10: 46L_47S_49P_50I_52G_53F_54Y_55C_67L_, Q9UKT9 (peptide)
chain: LSCPICGFYCTQKGNLLRHIKL
B11: 46L_47H_49P_50I_52G_53F_54Y_55C_67L_, Q9UKT9 (peptide)
chain: LHCPICGFYCTQKGNLLRHIKL
B12: 46L_47C_49P_50I_52G_53F_54Y_55C_67L_, Q9UKT9 (peptide)
chain: LCCPICGFYCTQKGNLLRHIKL
B13: 46L_47G_49P_50I_52G_53F_54Y_55C_67L_, Q9UKT9 (peptide)
chain: LGCPICGFYCTQKGNLLRHIKL
B14: 46L_47A_49P_50I_52G_53F_54Y_55C_67L_, Q9UKT9 (peptide)
chain: LACPICGFYCTQKGNLLRHIKL
B15: 46L_47D_49P_50I_52G_53F_54Y_55C_67L_, Q9UKT9 (peptide)
chain: LDCPICGFYCTQKGNLLRHIKL
B16: 46L_47Q_49P_50I_52G_53F_54Y_55C_67L_, Q9UKT9 (peptide)
chain: LQCPICGFYCTQKGNLLRHIKL
B17: 46L_47Y_49E_50I_52G_53F_54G_55C_67L_, Q9UKT9 (peptide)
chain: LYCEICGFGCTQKGNLLRHIKL
B18: 46F_47V_49N_50Q_52G_53R_54W_55F_67L_, Q9UKT9 (peptide)
chain: FVCNQCGRWFTQKGNLLRHIKL

Biological target: T1, CRBN, Q96SW2
T1 chain: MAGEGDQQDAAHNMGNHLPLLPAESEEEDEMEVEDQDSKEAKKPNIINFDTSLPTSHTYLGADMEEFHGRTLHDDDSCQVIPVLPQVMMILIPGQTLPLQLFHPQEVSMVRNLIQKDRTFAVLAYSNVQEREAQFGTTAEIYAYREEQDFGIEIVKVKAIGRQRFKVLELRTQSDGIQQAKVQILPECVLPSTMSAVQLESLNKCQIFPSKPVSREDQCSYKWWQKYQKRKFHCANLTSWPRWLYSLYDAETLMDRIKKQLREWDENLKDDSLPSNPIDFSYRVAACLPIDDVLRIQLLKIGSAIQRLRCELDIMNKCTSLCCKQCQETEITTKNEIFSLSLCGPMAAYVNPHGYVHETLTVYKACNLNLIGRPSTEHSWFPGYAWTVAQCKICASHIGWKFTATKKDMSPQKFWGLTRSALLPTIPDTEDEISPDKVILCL
Assay: log2 fold change of degron read counts, EGFP-low vs EGFP+ sorted cells (limma voom), compound-induced degradation; higher = more compound-induced degradation of the degron-EGFP fusion; degrons are variants of IKZF1/3 zinc finger 2; compound dose not given here
Details: Jurkat, 18 h
Method: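 Pooled library of 8380 IKZF3 ZF2 degron mutants (positions 146-167 varied within the IKZF3 130-189 degron; only the varied core is printed, flanks not printed) fused to EGFP with IRES-mCherry, lentivirally expressed in Jurkat cells. mCherry+ cells were treated with one IMiD compound for 18 h (dose not stated) and FACS-sorted into EGFP-low and EGFP+ populations. Degron sequences were counted by NGS, and log2FC (EGFP-low vs EGFP+) was estimated by limma voom over 3 biological replicates.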

[1] = compound: compound 19 (5-tert-butyl-thalidomide)
[2] = compound: compound 22 (5-morpholino-thalidomide)
[3] = compound: compound 33 (diphenyl IMiD analogue)
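Further: pooled lentiviral library of zinc finger degron-EGFP fusions in mCherry-positive Jurkat cells, FACS-sorted after compound exposure, with degron abundance counted by next-generation sequencing.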

Sequence	log2 fold change of degron read counts [1]	log2 fold change of degron read counts [2]	log2 fold change of degron read counts [3]	log2 fold change of degron read counts (compound: thalidomide)
B1	-3.22	-3.09	-2.38	-2.39
B2	-3.14	-2.25	-0.0305	0.62
B3	-2.75	-1.91	-0.307	0.0287
B4	0.267	1.09	-0.551	-2.11
B5	2.78	3.23	2.86	2
B6	0.5	1.72	1.99	2.39
B7	2.88	2.73	2.34	1.76
B8	1.01	2.39	2.2	2.84
B9	0.482	1.27	2.88	2.19
B10	2.68	2.68	2.92	2.93
B11	2.56	2.82	2.85	2.7
B12	1.68	2.29	3.16	3.24
B13	3.53	2.7	2.46	2.1
B14	3.56	2.79	2.52	2.89
B15	-0.0305	-0.355	1.46	2.28
B16	1	1.74	2.07	3.47
B17	2.73	2.15	1.33	0.286
B18	-2.52	-2.06	-2.42	-1.9
